TrxR1 inh = qHTS Assay for Inhibitors of Mammalian Selenoprotein Thioredoxin Reductase 1 (TrxR1): qHTS | Thioredoxin reductase 1, cytoplasmic (Rattus norvegicus), O89049 | Potency, µM (doses to about 114 µM), inactives show at the highest dose activity change, negative = inhibition, most hits filed as inhibitors | recombinant rTrxR1, NADPH fluorescence consumption, selenite substrate | hit rate 1% among 390,000 | AID 588453, 2011; also: potency is read from the fitted curve at half-maximal effect; % is scaled to controls: 0 for no effect and ±100 for the full control effect; nearly all actives have a fitted effect of over 65% in size
Target sequence (O89049 whole entry, looked up): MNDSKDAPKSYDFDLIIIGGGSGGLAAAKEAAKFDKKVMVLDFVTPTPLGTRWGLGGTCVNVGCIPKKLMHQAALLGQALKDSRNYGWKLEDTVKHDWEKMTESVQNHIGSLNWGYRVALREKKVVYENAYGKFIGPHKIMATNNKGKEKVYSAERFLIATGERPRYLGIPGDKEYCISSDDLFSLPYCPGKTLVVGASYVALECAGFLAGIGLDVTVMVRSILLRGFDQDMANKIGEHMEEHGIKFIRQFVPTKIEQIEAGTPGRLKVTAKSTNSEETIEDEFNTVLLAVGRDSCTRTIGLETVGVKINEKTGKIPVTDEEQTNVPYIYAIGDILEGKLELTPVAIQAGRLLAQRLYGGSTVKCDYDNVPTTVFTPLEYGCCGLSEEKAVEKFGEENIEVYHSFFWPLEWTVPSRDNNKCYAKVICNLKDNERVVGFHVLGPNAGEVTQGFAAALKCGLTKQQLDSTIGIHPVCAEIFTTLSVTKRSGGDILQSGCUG
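Rat TrxR1 (90 nM in the dispensed reagent) was pre-reduced with 400 uM NADPH for 5 min at room temperature, then incubated with compound for 15 min. After 400 uM selenite was added, NADPH fluorescence (Ex 340/Em 450 nm) was followed for 8 min.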
TrxR1 substrate = qHTS Assay for Substrates of Mammalian Selenoprotein Thioredoxin Reductase 1 (TrxR1): qHTS | hit rate 0.01% among 390,000 | purified TrxR1 substrate turnover, NADPH consumption readout | Thioredoxin reductase 1, cytoplasmic (Rattus norvegicus), O89049 | Potency, µM (titrated, usually from 114 µM), for inactives: top-dose activity change, negative = substrate turnover; also: potency is read from the fitted curve at half-maximal effect; % is scaled to controls: 0 for no effect and ±100 for the full control effect; nearly all actives have a fitted effect of over 50% in size
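Rat TrxR1, dispensed at 90 nM, was prereduced with 400 uM NADPH (final) for 5 min at ~22 deg C, then incubated with compound 15 min before 400 uM selenite. A first-read NADPH fluorescence drop versus no-compound background flagged substrates.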
A-T KAP1 phos = qHTS Assay for Identifying a Potential Treatment of Ataxia-Telangiectasia; F2112 A-T fibroblasts, KAP-1 phosphorylation AlphaLISA; neocarzinostatin DNA damage 30 min before lysis; Potency, µM (titrated, usually from 57.5 µM), inactives show at the top dose activation, usual class: activators; hit rate 0.19% among 320,000; also: potency is read from the fitted curve at half-maximal effect; % of control where 0% means no effect; nearly all actives have a fitted effect of over 45% in size
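ATM-like activity read as KAP-1 phosphorylation via AlphaLISA donor/acceptor antibody pairs after lysis and 6 hr at 25C. Cells were ATM-null patient fibroblasts (F2112, hTERT), dosed 60 min, then exposed to the DSB inducer NCS for 30 min.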
pAkt inh = HTS Assay for Inhibitors of Akt Phophorylation: Primary Screen | Neuro2A IGF-stimulated pAkt S473 HTRF, 20 min; active compounds read low | activity change, % for hits at 50 µM | hit rate 0.32% among 360,000 | AID 651550, 2012; in the data active = activity change below about -80%; inconclusive = mostly about -51% to -80%; also: % is scaled to controls: 0 for no effect and ±100 for the full control effect
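Single-point screen (50 µM final compound) in Neuro2A cells stimulated 20 min with 6 nM IGF at 37 deg C. After lysis, Ser473-phosphorylated Akt read by HTRF (ex 330 nm, em 615/665 nm) as the 665/615 ratio.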
Pin1 inhibitor = qHTS Assay to Find Inhibitors of Pin1; Peptidyl-prolyl cis-trans isomerase NIMA-interacting 1 (Homo sapiens), Q13526; Pin1 FP peptide displacement, HiFluor488, 10 min; Potency, µM (doses to about 115 µM), for the others: at the highest dose activity, negative = inhibition, most hits filed as inhibitors; hit rate 0.009% among 390,000; active = well fitted inhibition curve with a large enough effect in the polarisation, with a control signal flat, not every such curve was filed as active; inconclusive = small, poorly fitted or top-dose-only effect, or effect the other way, or a change in a side signal; inactive = no such curve, though single readings can be large or run the other way; the % refers to the polarisation; also: potency is read from the fitted curve at half-maximal effect; % is scaled to controls: 0 for no effect and ±100 for the full control effect
Target sequence (Q13526 whole entry, looked up): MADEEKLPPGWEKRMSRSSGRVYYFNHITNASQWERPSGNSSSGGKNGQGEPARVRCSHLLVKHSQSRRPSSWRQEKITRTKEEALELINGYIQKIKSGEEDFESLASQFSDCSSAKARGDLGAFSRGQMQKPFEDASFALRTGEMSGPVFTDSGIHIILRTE
N370S GC = qHTS Assay for Inhibitors and Activators of N370S glucocerebrosidase as a Potential Chaperone Treatment of Gaucher Disease. hit rate 0.092% among 330,000. Potency, µM (series often up to 59.4 µM), inactives show at the top dose activity change, negative = inhibition, actives largely listed as inhibitors. Lysosomal acid glucosylceramidase (Homo sapiens), P04062. N370S GC spleen homogenate, 4MU-glucoside fluorescence. AID 2101, 2009;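 also: potency is read from the fitted curve at half-maximal effect; 0% = full enzyme activity and -100% = no enzyme basal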
* = called active by the depositor; i = inactive; ? = inconclusive; . = not tested or not shown; [ ] = remark or other dose. Shown are actives, neighbours in structure and some others; about 1.4% of the full set was active somewhere. Unless noted, calls follow the shape of the dose curve; as a rule, active = well fitted curve in the direction sought with a large enough effect; inconclusive = small, poorly fitted or top-dose-only effect, or another doubt; inactive = no such curve, though single readings can be large; an effect the other way counts as inactive or inconclusive.

SMILES	TrxR1 inh	TrxR1 substrate	A-T KAP1 phos	pAkt inh	Pin1 inhibitor	N370S GC
O=c1c(C(c2c(O)nc3n(c2=O)CCS3)c2cccc3ccccc23)c(O)nc2n1CCS2	11µM*	-8%	-1%	i	?	-15%
COC(=O)c1ccc(C(/C=C/[C@@H](C)C(=O)N(C)C)NC(=O)OCc2ccccc2)cc1 (stereo not given in full)	.	.	.	.	.	-2%
O=C1CCCC2=C1C1(CCCC1)N=C(Nc1nc3cc4ccccc4cc3o1)N2	.	.	.	.	10%	.
CCN(c1ccc(C)cc1)S(=O)(=O)c1nnc(NC(=O)c2ccco2)s1	56µM*	-4%	-1%	i	1%	0%
O=[N+]([O-])c1cc([N+](=O)[O-])c2nonc2c1Nc1ccc(O)cc1	28µM*	-16%	3%	i	?	-16%
Cc1ccc(S(=O)(=O)NC(C)C(=O)NC2CCCCCC2)cc1 (stereo not given)	5%	4%	-1%	i	66%	1%
O=C(CNC(=O)C1CCCC1)OC(C(=O)Nc1cc(C(F)(F)F)ccc1Cl)c1ccccc1 (stereo not given)	.	.	.	.	0%	.
CC(=O)c1cccc(-n2c(=O)c3c4c(sc3n(CC(=O)c3ccc(Cl)cc3)c2=O)CN(C(C)=O)CC4)c1	16%	0%	.	.	32%	.
Cc1ccc2nc(/C=C/c3ccc(N(C)C)cc3)ccc2c1	16%	-2%	.	.	.	.
Nc1ccc(-c2nc3ccc(N)cc3o2)cc1	79µM*	846%	8%	i	-2%	?
Cc1cc2c(s1)c1cnn(Cc3c(F)cc(F)cc3F)c(=O)c1n2C	.	.	.	.	6%	.
O=C(N1Cc2ccc(Nc3nn4c(=O)c5ccccc5nc4s3)cc2C1)C(F)(F)F	.	.	.	.	7%	.
Cc1ccc2nc(N(CCCN(C)C)C(=O)c3sc4ccccc4c3Cl)sc2c1	50µM*	-7%	1%	i	-1%	-23%
CN(C)/C=C1\C=Cc2ccccc21	2.2µM*	-5%	.	.	.	.
CC1(C)CC(=O)C(CC(=O)Nc2ccc(S(N)(=O)=O)cc2)=C(O)C1	25%	11%	0%	i	-6%	6%
O=C(CCN1CCCCC1)c1cccc(Cl)c1	0.35µM*	12%[57.1 µM]	.	i	-5%	.
C/C=C\C=C/C(=O)Nc1cccc(C2=NOC3(C2)C[C@@H](C(N)=O)N(C(=O)C2(C)CC2)C3)c1 (stereo not given in full)	28µM*	3%	-6%	i	9%	-1%
O=C(C1CCCO1)N1CCN(Cc2c(O)ccc3ccccc23)CC1 (stereo not given)	7.1µM*	9%	-2%	i	0%	16%
CC(C)c1ccc(-c2c(C#N)c(N)nc(SCC(=O)N3CCCCCC3)c2C#N)cc1	4%[57.1 µM]	9%[57.1 µM]	.	-124%*	13%	6%
COc1cc2oc(-c3ccc(O)cc3)cc(=O)c2c(OC)c1O	5%[2.29 µM]	1%[2.29 µM]	11%	i	-1%	?
CCOc1ccc(CC2NCCc3cc(OCC)c(OCC)cc32)cc1OCC (stereo not given)	50µM*	5%	-4%	i	4%	-1%
NC(=O)[C@@H]1CC2(CC(c3cccc(NC(=O)CC(c4ccccc4)c4ccccc4)c3)=NO2)CN1C(=O)COc1ccc(Cl)cc1 (stereo not given in full)	24%	0%	35µM*	i	32%	10%
CC(C)N1Cc2ccc(Nc3nn4c(=O)c5ccccc5nc4s3)cc2C1	.	.	.	.	-1%	.
COc1ccc(-c2nc3oc4cc(OC)ccc4c(=O)c3c(=O)n2Cc2ccco2)cc1	?	6%	5%	i	?	5%
COCCNC(=O)c1c[nH]c2ccc(S(=O)(=O)N(C)c3ccc(C)c(C)c3)cc2c1=O	5%[57.1 µM]	0%[57.1 µM]	7.1µM*	i	0%	-10%
SMILES	TrxR1 inh	TrxR1 substrate	A-T KAP1 phos	pAkt inh	Pin1 inhibitor	N370S GC
CCC(=O)Oc1ccc(C/C(=N\O)c2ccc(O)cc2O)o1	10µM*	10%	0%	i	-7%	-7%
CCOc1ccccc1CNC(=O)Cn1c(=O)c2cccn2c2ccc(F)cc21	25%	4%[11.4 µM]	.	.	0%	.
COc1ccc(N2C(=O)C(Cl)=C(N3CCOCC3)C2=O)cc1	12%	0%	-3%	i	0%	1%
COc1ccc(C2Nc3ccccc3C(=O)N2Cc2ccccn2)cc1COc1ccc(NC(C)=O)cc1 (stereo not given)	.	.	.	.	1%	.
O=c1cc(-c2ccccc2)oc2ccc(Cl)cc12	-5%[11.4 µM]	5%[57.1 µM]	.	i	1%	.
CC1CCn2c(nc3cc(C(=O)NCc4ccccc4)ccc32)C1 (stereo not given)	17%[57.1 µM]	0%[57.1 µM]	.	.	0%	.
COc1ccc(-c2cc(C(=O)Nc3ccc(C)c(C)c3)no2)cc1	59%	44%	13µM*	i	-5%	-1%
COc1ccc(C(=O)CSc2nnc(-c3cnccn3)n2Cc2ccco2)cc1	?	15%	7%	i	6%	1%
C=CCNC(=O)C1=NN(c2c(F)c(F)cc(F)c2F)C(=O)CC1	-1%	-6%	7.1µM*	i	?	-5%
Cc1cc2nc(-c3cccc(NC(=O)CSc4ccc(Cl)cc4)c3)oc2cc1C	8%	35%	.	.	0%	.
O=C(NCC(c1cccnc1)N1CCN(c2ccccc2F)CC1)c1ccc(F)cc1 (stereo not given)	17%	6%[11.4 µM]	.	.	1%	.
CCCCC(=O)Nc1ccc(NC(=O)c2ccccc2OC)cn1	-5%	-7%	6%	-108%*	4%	-1%
O=C(Nc1ccc(N2CCN(C(=O)c3ccccc3)CC2)c(Cl)c1)c1ccc(Br)o1	19%[57.1 µM]	-1%	0%	-86%*	13%	-13%
O=C(c1ccco1)N1CCN(C(=O)c2ccco2)CC1	.	.	.	i	.	.
Fc1ccc(N2CCN(Cc3cccn3-c3nnc(N4CCN(C5CCCCC5)CC4)s3)CC2)cc1	11%	-1%	.	.	5%	.
CN(C)c1ccc2nc3ccc(=[N+](C)C)cc-3sc2c1	0%	-19%	11µM*	i	?	-12%
CN(C)CCC(=O)C(Cc1ccccc1)c1ccccc1 (stereo not given)	0.25µM*	0%	.	i	8%	.
COc1ccccc1-c1nc(-c2ccc(C)nc2OC)no1	3%[57.1 µM]	3%[57.1 µM]	0%	-109%*	19%	2%
Cc1ccc(-c2nnc(Nc3ccc(C(=O)N(C)C)cc3)c3ccccc23)cc1S(=O)(=O)N(C)C	4%	-7%	.	.	2%	.
N=c1c2c(ncn1-c1ccccc1)Oc1ccc3ccccc3c1C2c1ccc2c(c1)OCCO2 (stereo not given)	.	.	.	.	114%	.
